Measurements taken from the supplement of paper PMC10849652.
About 7,900 targets were measured; listed, in parts, are those with a hit and a random draw of the rest. About 0.6% of all pairs of compound and target were hits.

Key:
Test in all cases: log2 fold change, soluble protein after heating vs DMSO (PISA); higher = thermal stabilisation; K562 cells, 10 uM, 30 min; active = over 0.2 and 3.5 SD of the protein, either way, in both replicates (recomputed)
[1] = compound: C1COCCN1CCN2C3=CC=CC=C3N=C2NC(=O)C4=CC(=CC=C4)[N+](=O)[O-] [IRAK-1-4 Inhibitor I]
In short: (§1)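 Soluble protein was defined as the supernatant after 21,000xg for 90 min. It came from K562 cells at 2×10^6 cells/mL given 10 μM compound for 30 min, heated in aliquots for 3 min across 48°C-58°C, pooled, and extracted in PBS with 0.5% NP-40 at 4°C, and was quantified by TMTpro 16plex LC-MS/MS with equalised channel sums. Thermal stability against control samples, from duplicates, is reported as log2 fold change.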

[2] = compound: C=CC(=O)N1CCC[C@@H](n2nc(-c3ccc(Oc4ccccc4)cc3)c3c(N)ncnc32)C1 [ibrutinib]
In short: as §1

[3] = compound: CC(=O)c1cnc2ccc(-c3cc(Cl)c(O)c(Cl)c3)nc2c1N[C@H]1CC[C@H](CN(C)C)CC1
In short: as §1

[4] = compound: CC(C)(C)Cn1c(N)nc2ccc(-c3[nH]c(C(C)(C)C)nc3-c3ccc(F)cc3)nc21 [ralimetinib]
In short: as §1

[5] = compound: CC(C)(O)CC(=O)NCCn1ccc2ncnc(Nc3ccc(Oc4cccc(C(F)(F)F)c4)c(Cl)c3)c21
In short: as §1

[6] = compound: CC(C)C1=C2N=C(C=C(N2N=C1)NCC3=CC=CC=C3)NCCCCCCN
In short: as §1

[7] = compound: CC(C)C[C@@H](C=O)NC(=O)[C@H](CC(C)C)NC(=O)[C@H](CC(C)C)NC(=O)OCc1ccccc1
In short: as §1

[8] = compound: CC(C)N(C[C@H]1O[C@@H](n2cnc3c(N)ncnc32)[C@H](O)[C@@H]1O)[C@H]1C[C@@H](CCc2nc3cc(C(C)(C)C)ccc3[nH]2)C1 [pinometostat]
In short: as §1

[9] = compound: CC1=C(C(CC(=O)N1)C2=CC=C(C=C2)C(F)(F)F)C(=O)NC3=C(C=C4C(=C3)C=NN4)F
In short: as §1

[10] = compound: CC1=C(C2=C(C=C1)C(=O)C3=CC=CC=C3N2CCCN)C
In short: as §1

Measured: log2 fold change

PTRH2 (UniProt Q9Y3E5)
Sequence of UniProt Q9Y3E5 (Q9Y3E5 whole entry, looked up): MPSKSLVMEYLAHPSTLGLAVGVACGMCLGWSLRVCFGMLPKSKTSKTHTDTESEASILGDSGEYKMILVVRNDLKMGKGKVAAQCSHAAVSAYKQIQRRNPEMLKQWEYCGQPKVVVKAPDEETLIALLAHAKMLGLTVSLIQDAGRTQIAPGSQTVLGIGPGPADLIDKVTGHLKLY
inactive: [1] 0.059 | [2] 0.031 | [3] 0.075 | [4] 0.085 | [5] -0.065 | [6] 0.062 | [7] -0.081 | [8] -0.033 | [9] -0.008 | [10] 0.017

PMPCB (UniProt O75439)
inactive: [1] 0.035 | [2] 0.008 | [3] 0.01 | [4] 0.064 | [5] -0.108 | [6] 0.04 | [7] 0.012 | [8] -0.022 | [9] 0 | [10] 0.015

PIGG (UniProt Q5H8A4)
inactive: [1] 0.004 | [2] -0.039 | [3] -0.032 | [4] 0.168 | [5] 0.015 | [6] -0.046 | [7] 0.005 | [8] 0.027 | [9] 0.011 | [10] 0.018

POLR2C (UniProt P19387)
inactive: [1] -0.041 | [2] -0.025 | [3] 0.227 | [4] 0.102 | [5] 0.003 | [6] 0.058 | [7] 0.042 | [8] 0.065 | [9] -0.016 | [10] -0.025

PTTG1 (UniProt O95997)
Sequence of UniProt O95997 (O95997 whole entry, looked up): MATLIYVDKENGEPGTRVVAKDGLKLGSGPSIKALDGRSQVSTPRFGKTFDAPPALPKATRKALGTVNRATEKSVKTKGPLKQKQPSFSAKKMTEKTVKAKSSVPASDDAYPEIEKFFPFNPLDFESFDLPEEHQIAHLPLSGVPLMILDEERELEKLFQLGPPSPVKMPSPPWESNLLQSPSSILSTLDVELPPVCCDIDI
inactive: [1] -0.026 | [2] -0.017 | [3] 0.057 | [4] -0.069 | [5] -0.03 | [6] -0.002 | [8] 0.036 | [9] 0.055 | [10] -0.084
active: [7] 0.393

PRKD2 isoform 3 (UniProt Q9BZL6)
active: [3] -1.03
inactive: [1] -0.046 | [2] -0.057 | [4] 0.089 | [5] -0.302 | [6] -0.216 | [7] 0.074 | [8] 0.056 | [9] 0.192 | [10] -0.087

PCBP2 isoform 3 (UniProt Q15366)
inactive: [1] -0.065 | [2] -0.048 | [3] -0.056 | [4] 0.017 | [5] -0.067 | [6] -0.211 | [7] -0.029 | [8] -0.049 | [9] -0.013 | [10] 0.025

PHKA1 (UniProt P46020)
inactive: [1] -0.043 | [2] -0.001 | [3] 0.306 | [4] -0.03 | [5] -0.161 | [6] 0.011 | [7] 0.195 | [8] -0.023 | [9] 0.118 | [10] 0.022

POLR2M (UniProt P0CAP2)
inactive: [1] -0.022 | [2] -0.017 | [3] 0.067 | [4] 0.016 | [5] 0.001 | [6] 0.059 | [7] 0.058 | [8] -0.02 | [9] 0.067 | [10] 0

POTEI (UniProt P0CG38)
inactive: [1] -0.176 | [2] 0.046 | [3] 0.052 | [4] 0.003 | [5] 0.015 | [6] 0.059 | [7] -0.025 | [8] -0.179 | [9] 0.021 | [10] 0.012

PGGHG (UniProt Q32M88)
inactive: [1] 0.018 | [2] 0.045 | [3] -0.013 | [4] 0.136 | [5] 0.05 | [6] 0.044 | [7] 0.008 | [8] -0.054 | [9] -0.124 | [10] -0.027

PIK3R1 (UniProt P27986)
inactive: [1] 0.032 | [2] -0.004 | [3] 0.077 | [4] 0.038 | [5] -0.04 | [6] -0.011 | [7] 0.027 | [8] 0.083 | [9] 0.004 | [10] 0.072

PPOX (UniProt P50336)
Sequence of UniProt P50336 (P50336 whole entry, looked up): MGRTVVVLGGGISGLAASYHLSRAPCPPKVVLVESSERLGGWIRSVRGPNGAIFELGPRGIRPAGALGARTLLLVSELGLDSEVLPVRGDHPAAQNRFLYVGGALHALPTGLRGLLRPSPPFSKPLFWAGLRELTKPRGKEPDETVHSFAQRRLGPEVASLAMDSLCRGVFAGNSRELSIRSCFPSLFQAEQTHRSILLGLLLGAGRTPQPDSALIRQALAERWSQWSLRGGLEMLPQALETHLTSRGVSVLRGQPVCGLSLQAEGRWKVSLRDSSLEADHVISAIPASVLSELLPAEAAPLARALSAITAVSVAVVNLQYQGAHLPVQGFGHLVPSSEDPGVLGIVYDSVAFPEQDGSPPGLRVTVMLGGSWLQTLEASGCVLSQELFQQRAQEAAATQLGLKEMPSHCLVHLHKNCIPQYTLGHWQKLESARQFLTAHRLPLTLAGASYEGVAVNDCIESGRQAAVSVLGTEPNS
inactive: [1] 0.095 | [2] 0.136 | [3] -0.151 | [4] 0.077 | [5] 0.187 | [6] -0.217 | [7] -0.008 | [8] -0.039 | [9] -0.095 | [10] -0.009

PDE2A (UniProt O00408)
Sequence of UniProt O00408 (O00408 whole entry, looked up): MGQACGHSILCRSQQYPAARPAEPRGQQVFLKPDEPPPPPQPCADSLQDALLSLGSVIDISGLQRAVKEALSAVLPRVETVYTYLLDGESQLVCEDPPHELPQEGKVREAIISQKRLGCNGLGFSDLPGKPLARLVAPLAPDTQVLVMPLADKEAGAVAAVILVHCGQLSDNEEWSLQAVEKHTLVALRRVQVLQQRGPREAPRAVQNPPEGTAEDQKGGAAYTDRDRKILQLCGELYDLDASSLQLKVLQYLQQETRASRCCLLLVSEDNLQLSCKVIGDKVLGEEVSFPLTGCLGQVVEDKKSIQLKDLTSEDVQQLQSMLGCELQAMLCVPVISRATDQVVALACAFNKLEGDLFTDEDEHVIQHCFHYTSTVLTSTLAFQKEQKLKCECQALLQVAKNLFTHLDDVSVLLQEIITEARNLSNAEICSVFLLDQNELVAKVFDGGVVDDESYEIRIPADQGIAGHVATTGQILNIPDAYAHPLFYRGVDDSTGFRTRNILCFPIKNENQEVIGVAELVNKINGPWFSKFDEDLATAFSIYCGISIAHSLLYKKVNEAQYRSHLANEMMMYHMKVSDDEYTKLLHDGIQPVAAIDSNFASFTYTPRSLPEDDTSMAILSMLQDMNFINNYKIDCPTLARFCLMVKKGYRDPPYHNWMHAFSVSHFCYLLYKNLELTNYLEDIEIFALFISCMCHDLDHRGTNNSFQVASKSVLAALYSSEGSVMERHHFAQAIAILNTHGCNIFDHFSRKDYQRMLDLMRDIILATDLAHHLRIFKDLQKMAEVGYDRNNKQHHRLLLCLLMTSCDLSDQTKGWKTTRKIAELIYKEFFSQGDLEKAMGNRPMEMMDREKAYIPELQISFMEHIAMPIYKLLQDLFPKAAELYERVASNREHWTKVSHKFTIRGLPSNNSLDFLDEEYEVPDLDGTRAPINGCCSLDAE
inactive: [1] 0.083 | [2] 0.026 | [3] -0.001 | [4] 0.12 | [5] -0.082 | [6] 0.014 | [7] -0.009 | [8] -0.007 | [9] -0.064 | [10] 0.043

PDCD2L (UniProt Q9BRP1)
Sequence of UniProt Q9BRP1 (Q9BRP1 whole entry, looked up): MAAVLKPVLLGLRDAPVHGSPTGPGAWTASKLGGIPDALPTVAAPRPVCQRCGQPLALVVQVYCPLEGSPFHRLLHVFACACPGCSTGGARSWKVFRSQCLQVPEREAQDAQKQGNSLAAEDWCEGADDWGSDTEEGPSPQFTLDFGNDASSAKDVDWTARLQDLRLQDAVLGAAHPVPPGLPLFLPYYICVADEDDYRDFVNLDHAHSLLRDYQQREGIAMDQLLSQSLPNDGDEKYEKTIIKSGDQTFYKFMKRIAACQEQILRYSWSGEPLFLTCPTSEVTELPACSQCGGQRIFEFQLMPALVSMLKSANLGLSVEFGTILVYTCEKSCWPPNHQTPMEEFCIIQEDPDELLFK
inactive: [1] -0.034 | [2] -0.006 | [3] 0.07 | [4] 0.047 | [5] -0.115 | [6] 0.078 | [7] 0.042 | [8] 0.007 | [9] 0.065 | [10] 0.041

PPT2 isoform 3 (UniProt Q9UMR5)
Sequence of UniProt Q9UMR5 (Q9UMR5 whole entry, looked up): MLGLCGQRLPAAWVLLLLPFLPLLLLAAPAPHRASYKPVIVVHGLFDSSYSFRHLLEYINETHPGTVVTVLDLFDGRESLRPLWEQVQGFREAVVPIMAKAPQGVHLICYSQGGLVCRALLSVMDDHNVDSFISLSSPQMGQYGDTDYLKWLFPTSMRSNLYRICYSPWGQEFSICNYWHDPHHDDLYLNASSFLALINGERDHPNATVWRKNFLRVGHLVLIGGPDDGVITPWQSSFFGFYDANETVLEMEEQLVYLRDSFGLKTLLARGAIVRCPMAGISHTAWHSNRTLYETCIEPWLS
inactive: [1] 0.078 | [2] 0.036 | [3] -0.04 | [4] 0.052 | [5] 0.006 | [6] -0.17 | [7] -0.014 | [8] -0.041 | [9] -0.012 | [10] 0.037

PARL (UniProt Q9H300)
inactive: [1] 0.019 | [2] 0.007 | [3] 0.003 | [4] -0.022 | [5] -0.003 | [7] 0.005 | [8] -0.006 | [9] 0.059 | [10] 0.017
active: [6] -0.233

PBK (UniProt Q96KB5)
inactive: [1] -0.142 | [2] -0.059 | [3] 0 | [4] 0.111 | [5] -0.144 | [6] -0.286 | [7] 0.06 | [8] 0.071 | [9] -0.011 | [10] -0.08

PC (UniProt P11498)
Sequence of UniProt P11498 (P11498 whole entry, looked up): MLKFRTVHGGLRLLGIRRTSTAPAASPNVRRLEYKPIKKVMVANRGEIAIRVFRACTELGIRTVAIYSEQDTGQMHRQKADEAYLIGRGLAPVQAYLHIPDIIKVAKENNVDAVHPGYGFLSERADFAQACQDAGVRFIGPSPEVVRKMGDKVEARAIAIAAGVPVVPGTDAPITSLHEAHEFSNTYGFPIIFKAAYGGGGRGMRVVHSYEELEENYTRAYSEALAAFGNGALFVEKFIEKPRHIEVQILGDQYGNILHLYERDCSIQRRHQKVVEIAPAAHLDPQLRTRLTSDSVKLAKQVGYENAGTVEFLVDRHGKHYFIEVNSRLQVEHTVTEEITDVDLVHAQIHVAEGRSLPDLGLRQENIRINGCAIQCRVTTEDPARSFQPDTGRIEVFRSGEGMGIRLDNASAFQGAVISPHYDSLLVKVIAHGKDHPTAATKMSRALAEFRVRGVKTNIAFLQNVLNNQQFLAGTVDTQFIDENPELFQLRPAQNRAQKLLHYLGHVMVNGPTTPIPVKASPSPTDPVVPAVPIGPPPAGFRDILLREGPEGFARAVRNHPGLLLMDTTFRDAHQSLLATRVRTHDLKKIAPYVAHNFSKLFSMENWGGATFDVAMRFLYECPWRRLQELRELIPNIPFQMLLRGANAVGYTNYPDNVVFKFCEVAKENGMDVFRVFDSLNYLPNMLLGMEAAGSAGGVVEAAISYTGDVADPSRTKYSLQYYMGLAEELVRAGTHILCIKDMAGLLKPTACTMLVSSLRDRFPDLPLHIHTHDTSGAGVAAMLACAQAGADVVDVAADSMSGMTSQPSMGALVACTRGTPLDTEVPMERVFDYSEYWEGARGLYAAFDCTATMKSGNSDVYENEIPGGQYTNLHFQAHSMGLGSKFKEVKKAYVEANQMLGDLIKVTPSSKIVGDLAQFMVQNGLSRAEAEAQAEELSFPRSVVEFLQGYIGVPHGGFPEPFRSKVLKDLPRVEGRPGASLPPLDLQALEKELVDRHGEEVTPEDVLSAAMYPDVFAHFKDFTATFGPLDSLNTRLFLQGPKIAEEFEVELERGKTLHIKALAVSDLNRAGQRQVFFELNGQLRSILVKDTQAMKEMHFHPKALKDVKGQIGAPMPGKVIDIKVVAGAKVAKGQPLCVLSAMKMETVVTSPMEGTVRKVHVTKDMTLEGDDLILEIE
inactive: [1] -0.024 | [2] 0.04 | [3] -0.151 | [4] -0.02 | [5] -0.038 | [6] 0.183 | [7] -0.037 | [8] -0.016 | [9] -0.081 | [10] 0.15

PTP4A1 (UniProt Q93096)
Sequence of UniProt Q93096 (Q93096 whole entry, looked up): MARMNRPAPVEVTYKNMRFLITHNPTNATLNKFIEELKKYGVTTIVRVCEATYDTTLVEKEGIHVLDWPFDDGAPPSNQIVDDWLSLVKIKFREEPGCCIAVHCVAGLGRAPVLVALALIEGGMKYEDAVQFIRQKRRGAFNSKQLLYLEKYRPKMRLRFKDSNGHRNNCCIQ
inactive: [1] -0.011 | [2] -0.05 | [3] 0.092 | [4] -0.096 | [5] 0.013 | [6] -0.049 | [7] -0.062 | [8] -0.02 | [9] 0.008 | [10] -0.179

PHF5A (UniProt Q7RTV0)
inactive: [1] 0.02 | [2] 0.001 | [3] 0.008 | [4] 0 | [5] 0.088 | [7] -0.073 | [8] -0.073 | [9] 0.011 | [10] 0.109
active: [6] 0.242

PNPLA8 (UniProt Q9NP80)
Sequence of UniProt Q9NP80 (Q9NP80 whole entry, looked up): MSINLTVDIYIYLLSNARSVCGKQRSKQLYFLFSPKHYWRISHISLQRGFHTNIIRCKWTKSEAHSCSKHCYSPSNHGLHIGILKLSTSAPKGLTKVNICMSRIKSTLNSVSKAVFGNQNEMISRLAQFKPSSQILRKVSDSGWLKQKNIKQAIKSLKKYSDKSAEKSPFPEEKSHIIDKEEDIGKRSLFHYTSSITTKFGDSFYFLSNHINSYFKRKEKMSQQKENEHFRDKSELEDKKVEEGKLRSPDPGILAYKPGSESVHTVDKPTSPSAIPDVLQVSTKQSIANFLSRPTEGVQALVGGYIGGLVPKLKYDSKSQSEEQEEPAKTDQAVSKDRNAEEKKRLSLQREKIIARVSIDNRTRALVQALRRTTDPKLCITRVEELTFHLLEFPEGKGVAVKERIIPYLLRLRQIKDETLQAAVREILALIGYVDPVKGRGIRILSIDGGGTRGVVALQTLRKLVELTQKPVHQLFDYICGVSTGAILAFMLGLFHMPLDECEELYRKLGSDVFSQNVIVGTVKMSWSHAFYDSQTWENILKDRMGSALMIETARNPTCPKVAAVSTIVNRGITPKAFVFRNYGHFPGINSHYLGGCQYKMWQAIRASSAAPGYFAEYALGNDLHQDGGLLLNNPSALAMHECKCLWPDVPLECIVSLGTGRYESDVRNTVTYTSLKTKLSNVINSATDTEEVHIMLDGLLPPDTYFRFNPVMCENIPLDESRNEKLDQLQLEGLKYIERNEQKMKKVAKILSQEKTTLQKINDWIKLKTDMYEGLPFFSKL
inactive: [1] -0.022 | [2] -0.049 | [3] 0.151 | [4] -0.005 | [5] -0.071 | [6] -0.06 | [7] 0.003 | [8] 0.064 | [9] -0.008 | [10] 0.043

PEX13 (UniProt Q92968)
inactive: [1] 0.053 | [2] -0.067 | [3] -0.011 | [4] 0.062 | [5] -0.193 | [6] -0.201 | [7] 0.036 | [8] -0.032 | [9] 0.003 | [10] 0.024

PRKCG (UniProt P05129)
inactive: [1] 0.025 | [2] -0.024 | [3] -0.351 | [4] 0.049 | [5] -0.099 | [6] -0.097 | [7] 0.055 | [8] 0.054 | [9] 0.037 | [10] 0.028

POLR3B (UniProt Q9NW08)
inactive: [1] -0.121 | [2] -0.048 | [3] 0.044 | [4] 0.052 | [5] -0.116 | [6] -0.183 | [7] 0.055 | [8] 0.115 | [9] -0.035
active: [10] 0.297

POLR3K (UniProt Q9Y2Y1)
inactive: [1] 0.026 | [2] 0.044 | [3] -0.013 | [4] -0.084 | [5] -0.07 | [6] 0.124 | [7] 0.089 | [8] 0.043 | [9] 0.032 | [10] -0.039

PPP6R1 (UniProt Q9UPN7)
inactive: [1] 0 | [2] 0.009 | [3] 0.039 | [4] -0.01 | [5] -0.031 | [6] -0.077 | [7] 0.038 | [8] -0.047 | [9] 0.003 | [10] -0.041

PPP1R14A (UniProt Q96A00)
Sequence of UniProt Q96A00 (Q96A00 whole entry, looked up): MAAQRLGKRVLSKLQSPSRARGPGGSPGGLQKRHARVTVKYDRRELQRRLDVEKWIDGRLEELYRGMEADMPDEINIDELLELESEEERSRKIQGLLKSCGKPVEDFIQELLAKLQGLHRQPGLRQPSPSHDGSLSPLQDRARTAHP
inactive: [1] 0.041 | [2] -0.01 | [3] 0.036 | [4] 0.218 | [5] -0.009 | [6] 0.126 | [7] -0.122 | [8] -0.065 | [9] 0.01 | [10] -0.073

PTRHD1 (UniProt Q6GMV3)
Sequence of UniProt Q6GMV3 (Q6GMV3 whole entry, looked up): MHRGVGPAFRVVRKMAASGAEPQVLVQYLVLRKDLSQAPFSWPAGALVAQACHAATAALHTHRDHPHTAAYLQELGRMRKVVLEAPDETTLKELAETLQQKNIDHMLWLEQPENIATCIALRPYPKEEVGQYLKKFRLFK
inactive: [1] 0.155 | [2] 0.004 | [3] -0.048 | [4] -0.049 | [5] -0.022 | [6] 0.139 | [7] -0.01 | [8] 0.003 | [9] 0.054 | [10] 0.184
